Entries with a potency or affinity are not part of this list.
Experiments:
[1] = tested on: Klebsiella pneumoniae; conditions: Concentration 32 ug.mL-1;; ASSAY_TEST Inhibition of Bacterial Growth; detection method Absorption (OD600); MEDIA CAMHB; plate type 384well; NBS; CORNING #3640; time 18 hr
[2] = tested on: Candida albicans; conditions: Concentration 32 ug.mL-1; ASSAY_TEST Inhibition of Fungal Growth; detection method Absorption (OD530)
[3] = tested on: Cryptococcus neoformans; conditions: Concentration 32 ug.mL-1; ASSAY_TEST Inhibition of Fungal Growth; detection method Resazurin; Absorption (OD600-OD570); plate type 384well; NBS; CORNING #3640

| Structure (SMILES) | Inhibition [1] | Inhibition [2] | Inhibition [3] |
| --- | --- | --- | --- |
| Cc1ccc2c(c1)N(C(=O)Cn1nc3ccc(SC(C)(C)C)nn3c1=O)CCO2 | 14.93% | 9.3% | -18.35% |
| O=C(Cn1nc2ccc(-c3ccc(Cl)cc3)nn2c1=O)N1CCN(c2ccccc2)CC1 | -0.57% | -1.89% | -9.03% |
| Cc1ccccc1NC(=O)Cn1nc2c3cc(-c4ccc(Cl)cc4)nn3ccn2c1=O | 14.64% | 1.52% | -18.17% |
| CCc1cccc(NC(=O)Cn2nc3ccc(SC(C)(C)C)nn3c2=O)c1 | 16.66% | 3.39% | -23.79% |
| O=C(Cn1nc2c3cc(-c4ccc(F)cc4)nn3ccn2c1=O)N1CCCc2ccccc21 | 8.12% | 1.02% | -21.22% |
| Cc1ccc(Cl)cc1N1CCN(C(=O)CCc2nnc3c4cc(-c5ccccc5)nn4ccn23)CC1 | 5.47% | 0.3% | -6.62% |
| COc1ccc(CNC(=O)CCc2nnc3ccc(-c4ccccc4)nn23)cc1OC | 15.01% | -1.16% | -12.03% |
| Cc1ccc(NC(=O)Cn2nc3c(Oc4ccccc4Cl)nccn3c2=O)cc1F | 12.22% | 0.49% | -9.07% |
| Cc1ccc(NC(=O)Cn2nc3c4cc(-c5ccc(C)c(C)c5)nn4ccn3c2=O)cc1 | 12.57% | 8.44% | -14.13% |
| Cc1cc(C)cc(NC(=O)Cn2nc3c4cc(-c5ccc(Cl)cc5)nn4ccn3c2=O)c1 | 7.37% | 6.87% | -7.11% |
| COCCCNC(=O)CSc1nnc2c(=O)n(Cc3ccccc3F)ccn12 | 15.39% | 4.29% | -16.33% |
| Cc1cccc(CSc2nnc3c(=O)n(-c4ccc(Br)cc4)ccn23)c1 | -2.02% | 2.08% | -6.53% |
| CCc1cccc(NC(=O)Cn2nc3c(SC4CCCCC4)nccn3c2=O)c1 | 3.05% | 12% | -17.3% |
| Cc1ccc(-c2cc3c4nnc(SCC(=O)Nc5cccc(Br)c5)n4ccn3n2)cc1 | 4.45% | 7.43% | -29.25% |
| CCC(C)NC(=O)Cn1c(=O)c2nnc(C)n2c2ccccc21 (centres undefined) | 11.59% | 0.05% | -11.45% |
| Cc1ccc(-c2ccc3nn(Cc4cccc(Cl)c4)c(=O)n3n2)cc1C | 12.21% | 1.14% | -10.16% |
| COc1ccc(CCn2c(=O)c3sccc3n3c(=O)n(Cc4ccccc4Cl)nc23)cc1OC | 5.53% | -1.24% | -27.91% |
| O=C(Cn1nc2ccc(Sc3cccc(F)c3)nn2c1=O)Nc1ccc(Cl)cc1 | -0.35% | 14.09% | -7.49% |
| CCOC(=O)c1ccc(NC(=O)Cn2nc3c(SCc4ccc(Cl)cc4)nccn3c2=O)cc1 | 1.65% | 7.78% | -18.54% |
| COc1cccc(-n2ccn3c(SCC(=O)Nc4ccc(C(C)C)cc4)nnc3c2=O)c1 | -7.28% | 18.36% | -10.59% |
| O=c1n(Cc2c(F)cccc2Cl)nc2ccc(-c3ccccc3)nn12 | -0.01% | 8.72% | -10.32% |
| Cc1ccc(NC(=O)Cn2nc3c(N4CCOCC4)nccn3c2=O)cc1Cl | 6.31% | 3.12% | -5.46% |
| Cc1cc(C)c(NC(=O)Cn2nc3c(Sc4ccccc4)nccn3c2=O)c(C)c1 | -3.36% | 5.92% | -6.18% |
| O=C(Cn1nc2c(Sc3ccccc3)nccn2c1=O)Nc1cc(F)ccc1F | -2.16% | 0.26% | -12.37% |
| CCc1ccccc1Sc1nccn2c(=O)n(CC(=O)Nc3c(C)cccc3C)nc12 | 10.25% | 3.49% | -15.72% |
| CCOC(=O)c1ccccc1NC(=O)Cn1nc2c(Sc3ccccc3)nccn2c1=O | 9.77% | -1.59% | -6.53% |
| O=C(Cn1nc2c3cc(-c4ccc(F)cc4)nn3ccn2c1=O)N1CCN(c2ccccc2F)CC1 | 8.2% | 2.96% | -19.92% |
| Cc1cc2nn(CC(=O)Nc3ccc(F)cc3Cl)c(=O)n2c(Nc2ccc(F)cc2)n1 | 8.79% | 8.11% | -3.99% |
